About 1,700 (0.89%) of roughly 190,000 compounds were called active. Many of the other results were omitted from the sample, so actives are more common in it than they were. Unmarked numbers belong to inactive results.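 Rule for the calls: active = inhibition above the mean inhibition across all screened compounds plus 3 SD (cut at about 44% in these data); inactive = the rest.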
test: IL-6 driven STAT3 reporter inhibitors, primary screen, U3A cells, luciferase, luminescence, MLSCN library (AID 862); settings: IL-6 STAT3-luciferase reporter, at 5.5 µM, stronger effect = higher value, host cell line lacks STAT1;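 note: 0% = DMSO only wells and 100% = 100 µM nifuroxazide control wells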

SMILES	inhibition
O=C1NC(=Nc2ccc(Cl)cc2)SC1Cc1cccc(Cl)c1Cl (stereo not given)	0.2%
CCC(=O)NC(=Nc1nc2ccccc2s1)NC(=O)CC	12.8%
CN1c2ccccc2-c2nc3ccccc3n2C1c1ccco1 (stereo not given)	14%
COc1c(Cl)cc(C(=O)Nc2ccc(Cl)cn2)cc1Cl	-37.3%
CCOc1ccc(-c2nnc(-c3ccco3)o2)cc1	77.6% (active)
O=C(Nc1nc(-c2ccc3c(c2)OCO3)cs1)c1ccncc1	64.6% (active)
O=c1c2c(nc3n1CCCCC3)sc1c(O)cccc12	64.8% (active)
CCN(CC)C(=O)c1ccc(O)c(OC)c1	-3%
CC(C)CNC(=O)C(=O)NCc1ccccc1	-0.6%
O=C1NC(Nc2nc3ccccc3s2)(C(F)(F)F)C(=O)N1C1CCCCC1 (stereo not given)	48.9% (active)
COc1ccc(C(=O)NC(=S)Nc2ccc(Cl)cn2)cc1OC	20.4%
CCN(CC)S(=O)(=O)c1ccc2nc(COC(=O)c3n[nH]c4ccccc34)[nH]c2c1	19.1%
CCCOC1CCCN(Cc2cn(C)nc2-c2ccccc2F)C1 (stereo not given)	3.9%
Cc1ccc(CCCOC(=O)C[N+]2(C)CCCC2)cc1	-9.5%
CN(C)S(=O)(=O)c1cccc(NC(=S)N/N=C/C(=O)c2ccccc2)c1	8%
Cc1cccc2c(=O)n3c(nc12)CCCCC3	2.1%
CCNC(=S)NNC(=O)c1ccc2ncccc2c1	7.8%
Cc1ccc(F)cc1NC(=O)Cc1nn(C)c(=O)c2ccccc12	56.3% (active)
Fc1cccc2ncnc(OCc3ccccc3)c12	4.2%
CCc1cc2c(NC3CCCC3)ncnc2s1	13%
COc1ccc(C(=O)Nc2ccccc2C(=O)N/N=C/c2ccccc2OC)cc1	1.8%
C/C(CC(=O)Nc1cccc(C(F)(F)F)c1)=N\NC(=O)C(=O)NCC(C)C	0.3%
O=C(c1cn(-c2ccccc2)nc1-c1cc2ccccc2oc1=O)N1CCOCC1	11.6%
CO/N=C/CC(=O)c1ccc(OC)cc1	6.2%
N=c1n(CCc2ccccc2)c2ccccc2n1Cc1ccccc1F	0.2%
CS(=O)(=O)N(Cc1ccccc1Cl)c1ccc(C(=O)NCc2cccnc2)cc1	-0.3%
CC(Sc1nc(-c2ccccc2)cc(C(F)(F)F)n1)C(=O)Nc1ccc2c(c1)OCO2 (stereo not given)	-2.7%
COc1ccc(NC(=O)c2cc3nc(-c4ccccc4)cc(C)n3n2)cc1OC	17.9%
O=c1c2c(nc3nc[nH]n13)CCC2	-1.5%
COc1ccc(NS(=O)(=O)c2ccc(NC(C)=O)cc2)cc1OC	47.9% (active)

— PubChem BioAssay AID862 (The Scripps Research Institute Molecular Screening Center, 2007)
